Source: PubChem (several laboratories)
A selection: hits, their analogues and other compounds. The true share with any hit is near 5%.
SENP6 block – inhibitors of human SENP6 protease; Q9GZR1; Recombinant SENP6 catalytic domain, aminoluciferin luminescence; inhibition, % at 10 µM; 330,000 compounds, 1.8% hits; AID 2599;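 active = inhibition above about 50% at the single tested dose, limit read from the data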
EBI2 block – EBI2 (human) antagonism. 360,000 compounds, 0.81% hits. AID 651636. inhibition, % at 5 µM. P32249. EBI2 beta-arrestin recruitment, luminescence, 7a,25-OHC stimulated; in the data active = inhibition above about 38%;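 also: enzyme fragment complementation signal reports receptor beta-arrestin coupling in cells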
SENP7 inh – blocks the human protease SENP7; recombinant SENP7, Z-RLRGG-aminoluciferin luminescence, 40 min; inhibition, % at 5 µM; 330,000 compounds, 1.5% hits; AID 434973;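 active = inhibition above about 50% at the single test dose, limit read from the data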
SENP8 block-1 – SENP8 (human) protease inhibition. recombinant SENP8, Nedd8 substrate fluorescence. inhibition, % at 20 µM. 360,000 compounds, 0.64% hits; in the data active = inhibition mostly above about 40%, no sharp cut-off; inactive = mostly below about 27%
SENP8 block-2 – blocks the human protease SENP8; purified SENP8, Z-RLRGG-aminoluciferin cleavage, luminescence; 330,000 compounds, 1.2% hits; inhibition, % at 10 µM; in the data active = inhibition above about 50%
AHR activator – activators of human aryl hydrocarbon receptor; 320,000 compounds, 2.5% hits; AHR-responsive luciferase reporter cells, luminescence; P35869; AID 2796; activation, % at 5 µM; in the data active = activation above about 47%
Target sequence (P35869 whole entry, looked up): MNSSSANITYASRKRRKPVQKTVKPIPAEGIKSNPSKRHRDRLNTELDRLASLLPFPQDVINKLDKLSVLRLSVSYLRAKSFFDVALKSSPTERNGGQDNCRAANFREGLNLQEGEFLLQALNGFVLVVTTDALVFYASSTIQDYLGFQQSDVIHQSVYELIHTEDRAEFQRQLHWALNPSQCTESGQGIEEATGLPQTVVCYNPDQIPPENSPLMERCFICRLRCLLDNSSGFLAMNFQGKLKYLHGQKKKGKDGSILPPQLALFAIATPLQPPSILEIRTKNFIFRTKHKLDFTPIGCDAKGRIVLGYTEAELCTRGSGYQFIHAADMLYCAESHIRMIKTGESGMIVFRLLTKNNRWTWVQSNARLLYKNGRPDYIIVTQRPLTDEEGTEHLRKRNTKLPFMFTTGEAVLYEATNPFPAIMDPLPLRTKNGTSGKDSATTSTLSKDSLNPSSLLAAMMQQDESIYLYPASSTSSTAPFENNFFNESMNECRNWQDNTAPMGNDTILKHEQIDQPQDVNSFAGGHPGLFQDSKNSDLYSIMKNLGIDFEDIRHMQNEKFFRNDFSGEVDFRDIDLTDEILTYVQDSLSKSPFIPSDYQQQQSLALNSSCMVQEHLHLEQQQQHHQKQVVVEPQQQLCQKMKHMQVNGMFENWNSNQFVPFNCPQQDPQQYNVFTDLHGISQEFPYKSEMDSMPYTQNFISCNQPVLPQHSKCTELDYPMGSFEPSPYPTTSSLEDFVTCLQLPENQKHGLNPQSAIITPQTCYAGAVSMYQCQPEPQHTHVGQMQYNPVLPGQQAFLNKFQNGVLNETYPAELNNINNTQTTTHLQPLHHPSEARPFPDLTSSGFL
AHR act confirm – confirmation of human aryl hydrocarbon receptor activators | shares compounds with AHR activator | human cells, AHR-responsive luciferase reporter, luminescence | activation, % at 9 µM | 2,300 compounds, 87% hits | AID 2845; in the data active = activation above about 49%;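 also: HepG2 hepatoma cells carrying a DRE-driven firefly luciferase reporter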
PXR act counter – activates human PXR in AHR activator counter-screen; AID 434939; 2,300 compounds, 88% hits; shares compounds with AHR activator; activation, % at 11.6 µM; cell-based PXR reporter, luciferase luminescence; in the data active = activation above about 11%;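 also: human hepatoma DPX-2 cells expressing full-length human PXR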
SENP8 conf – confirmation of human SENP8 protease inhibitors. 6,200 compounds, 40% hits. inhibition, % at 12.5 µM. AID 488912. shares compounds with SENP7 inh. Recombinant SENP8, Z-RLRGG-aminoluciferin luminescence, 60 min;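 active = mean inhibition across replicates above about 50%, limit read from the data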
SENP6 confirm – confirmation of human SENP6 protease inhibitors; shares compounds with SENP7 inh; recombinant SENP6, Z-RLRGG-aminoluciferin luminescence; inhibition, % at 12.5 µM; 6,200 compounds, 58% hits
SENP7 conf – human SENP7 inhibition, confirmed; inhibition, % at 12.5 µM; 6,200 compounds, 69% hits; recombinant SENP7, Z-RLRGG-aminoluciferin luminescence, 40 min; shares compounds with SENP7 inh; AID 488917
Casp3 SENP sel – selectivity test for SENP inhibitors: human caspase-3 inhibition; shares compounds with SENP7 inh; purified caspase-3, Z-DEVD-aminoluciferin luminescence, 60 min; inhibition, % at 12.5 µM; 6,200 compounds, 60% hits; AID 488918;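 active = mean inhibition above about 50%, limit read from the data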
SENP luc ctr – counter-screen for SENP inhibitors: luminescence interference; AID 488919; 6,200 compounds, 39% hits; inhibition, % at 12.5 µM; shares compounds with SENP7 inh; Pre-incubated SENP8/Z-RLRGG-aminoluciferin, luciferase luminescence interference;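 active = mean inhibition above about 50% when retested at one dose, limit read from the data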
Numbers stand for hits; i = inactive; nt = not tested or not shown.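 The calls were made as follows, unless noted: active = mean inhibition above about 50% in the one-dose retest (limit read from the data); inactive = the rest.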

SMILES | SENP6 block | EBI2 block | SENP7 inh | SENP8 block-1 | SENP8 block-2 | AHR activator | AHR act confirm | PXR act counter | SENP8 conf | SENP6 confirm | SENP7 conf | Casp3 SENP sel | SENP luc ctr
O=C(Nc1ccccc1C(=O)O)c1ccc2ccccc2n1 | 54 | i | i | i | i | 93 | 130 | 32 | 65 | 60 | 83 | 81 | i
Clc1ccc(-n2nnc(-c3nccs3)n2)cc1Cl | 82 | i | 82 | i | 72 | 116 | 84 | 33 | i | i | 60 | 68 | i
Cc1ccc(C(=O)N/N=C/c2ccc(-c3ccccc3[N+](=O)[O-])o2)cn1 | 65 | i | i | i | i | 93 | 109 | 16 | i | i | i | i | i
CCn1c(SCC(=O)N/N=C/C=C\c2ccccc2[N+](=O)[O-])nc2ccccc21 | i | i | i | i | i | i | nt | nt | nt | nt | nt | nt | nt
N/C(=N\OC(=O)c1cc([N+](=O)[O-])ccc1Cl)c1ccccn1 | i | i | i | i | i | i | nt | nt | nt | nt | nt | nt | nt
Cc1cc(=O)[nH]c(S/C=C/c2ccccc2)n1 | 64 | i | 90 | i | 77 | 118 | 102 | 26 | 89 | 90 | 98 | 94 | 89
Nc1nc(CSc2ncccn2)nc(Nc2ccccc2)n1 | i | i | i | i | i | i | nt | nt | nt | nt | nt | nt | nt
CCOc1ccc(S(=O)(=O)Nc2cccc(C(=O)N(C)CC(=O)Nc3cccc(OC)c3)c2)cc1 | i | i | i | i | i | i | nt | nt | nt | nt | nt | nt | nt
Cc1cccc(Nc2nc3ccccc3s2)c1C | 69 | i | 83 | i | 65 | 101 | 50 | 72 | i | 74 | 94 | 59 | i
CCOc1cccc(/C=C/c2ccc3cccc(O)c3n2)c1O | i | i | 64 | i | 55 | 96 | 109 | i | i | 59 | 85 | nt | i
COc1cc(N=Nc2ccc3ccccc3c2)ccc1O | 97 | i | 95 | i | 94 | 84 | i | 13 | 94 | 96 | 101 | 73 | 94
Clc1ccc(-n2nnc(-c3cccnc3)n2)cc1Cl | 62 | i | 51 | i | i | 112 | 135 | 38 | i | i | i | 51 | i
CCOc1ccc(C2C(C(C)=O)=C(O)C(=O)N2CCc2c[nH]c3ccccc23)cc1 (stereo unspecified) | i | i | i | i | i | i | nt | nt | nt | nt | nt | nt | nt
Cc1ccccc1C(=O)Nc1ccc(Br)c(C)n1 | 59 | i | 66 | i | i | 88 | 130 | 52 | 61 | 62 | 87 | 65 | 58
O=C(CNc1ccc2ccccc2c1)N/N=C/c1ccc([N+](=O)[O-])o1 | 54 | i | i | i | i | 126 | 63 | 11 | i | i | i | i | i
CCCn1c(SCC(=O)NC(=O)Nc2ccc(C)cc2C)n[nH]c1=O | i | i | i | i | i | i | nt | nt | nt | nt | nt | nt | nt
CCCn1c(/C=C/c2ccccc2)nc2ccccc21 | 72 | i | 70 | i | 62 | 88 | 118 | 45 | 86 | 84 | 95 | 75 | 81
CC(O)(c1ccccc1)c1ccc2ccccc2n1 (stereo unspecified) | nt | i | nt | i | nt | nt | nt | nt | nt | nt | nt | nt | nt
N#CCCN(C(=O)COC(=O)c1ccc2c(=O)n3c(nc2c1)CCC3)c1ccc(F)cc1 | i | i | i | i | i | i | nt | nt | nt | nt | nt | nt | nt
N/C(=N\OC(=O)c1ccc(Cl)c(Cl)c1)c1cccnc1 | 67 | i | 64 | i | i | 80 | 80 | 14 | i | i | i | i | i
O=C1NC(c2ccccn2)Nc2sc3c(c21)CCC3 (stereo unspecified) | i | i | i | i | i | i | nt | nt | nt | nt | nt | nt | nt
CCCNC(=O)C1(CC2CC(c3ccccc3)=NO2)CCN(C(=O)C2CCCC2)CC1 (stereo unspecified) | i | i | i | i | i | i | nt | nt | nt | nt | nt | nt | nt
Nc1ccc2nn(-c3ccc(F)cc3)nc2c1 | 88 | i | 57 | i | 84 | 106 | i | 14 | 61 | 76 | 94 | 72 | i
O=c1c2ccccc2nc2n1CCc1c-2[nH]c2ccccc12 | 64 | i | 89 | i | i | 99 | 223 | 20 | i | i | i | i | i
COC(=O)/C=C1\OCc2ccc(C)cc21 | nt | i | nt | i | nt | nt | nt | nt | nt | nt | nt | nt | nt
SMILES | SENP6 block | EBI2 block | SENP7 inh | SENP8 block-1 | SENP8 block-2 | AHR activator | AHR act confirm | PXR act counter | SENP8 conf | SENP6 confirm | SENP7 conf | Casp3 SENP sel | SENP luc ctr
O=C(Nc1ccc(Cl)c(Cl)c1)c1ccccc1 | 90 | i | 80 | i | 84 | 102 | 122 | 12 | i | 79 | 96 | 57 | i
O=c1c2ccccc2cnn1-c1ccc(Cl)cc1 | 59 | i | 57 | i | i | 133 | 117 | 47 | i | 62 | 73 | 79 | i
Clc1ccccc1N=C1NN=C(c2cccs2)CS1 | 68 | i | 74 | i | 77 | 139 | 130 | 36 | 85 | 86 | 97 | 69 | 77
Cc1cccc(Nc2nc(-c3ccc(F)c(C)c3)cs2)n1 | 53 | i | 55 | i | i | 95 | 134 | 34 | i | 60 | 76 | i | i
CC(=O)/C(N=Nc1ccc2c(c1)OCO2)=C(\C)O | 84 | i | 83 | i | 59 | 112 | 95 | i | i | i | 78 | 74 | i
COc1ccc(/C=N/Nc2snc(SC)c2C#N)cc1OC | 61 | i | i | i | i | 84 | 137 | 25 | i | i | i | i | i
Cc1ccc(-c2nc(Nc3ccccc3)n[nH]2)cc1 | 51 | i | 51 | i | i | 122 | 111 | i | i | i | 73 | i | i
O=C(NCCN1CCc2ccccc2C1)Nc1ccc(F)cc1 | i | i | i | i | i | i | nt | nt | nt | nt | nt | nt | nt
Cc1ccc(-c2nc3ccccn3c2NCc2ccc3c(c2)OCO3)cc1 | 51 | i | i | i | i | 109 | 79 | 85 | i | i | i | i | i
CCCCS(=O)(=O)N1CCCC(C(=O)Nc2ccc3c(c2)CCC3)C1 (stereo unspecified) | i | i | i | i | i | i | nt | nt | nt | nt | nt | nt | nt
COCCN1Cc2c(sc(C)c2C)N(C(=O)c2ccccc2)C1 | 51 | i | i | i | i | 82 | 84 | 38 | i | i | i | i | i
O=C(Cc1ccc(Br)cc1)N(Cc1ccccc1)c1ccccn1 | i | i | i | i | i | i | nt | nt | nt | nt | nt | nt | nt
CCN(CC)C(=O)c1ccccc1NC(=O)CN1C(=O)c2ccccc2C1=O | i | i | i | i | i | i | nt | nt | nt | nt | nt | nt | nt
O=C(O)c1cc(-c2ccc(/C=C3\NC(=O)N(c4ccccc4)C3=O)o2)ccc1Cl | i | i | i | i | i | i | nt | nt | nt | nt | nt | nt | nt
CC(C)(C)[C@H]1COC(=O)[C@H](Cc2ccc(F)cc2)CC/C=C/C[C@@H](CC(=O)N[C@H](CO)Cc2ccccc2)C(=O)N1 | i | i | i | i | i | i | nt | nt | nt | nt | nt | nt | nt
Cc1ccccc1-n1c(SCC(=O)N2CCOCC2)nc(O)c(Cc2ccccc2)c1=O | i | i | i | i | i | i | nt | nt | nt | nt | nt | nt | nt
CN(Cc1c(F)cccc1Cl)C(=O)c1ccc(NC(=O)CC2SC(N3CCCC3)=NC2=O)cc1 (stereo unspecified) | i | i | i | i | i | i | nt | nt | nt | nt | nt | nt | nt
Cc1cc(NCc2ccccc2)n2ncc(-c3ccccc3)c2n1 | i | i | i | i | i | i | nt | nt | nt | nt | nt | nt | nt
